# “And” between values parts separate entries of the source, which are not always exact repeats. Equal entries are not always repeated. The source made the active and inactive calls.
# Key:
# [1] = anti-His antibody binders, primary screen, artefact control for SMM control protein annotation, biochemical, small-molecule microarray, 635 nm fluorescence (AID 1128); settings: anti-His Alexa647 antibody binding, higher = more signal;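 also: score merges feature fluorescence with signal-to-noise for each printed compound spot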
# [2] = test system: Human papillomavirus type 1a E7 protein (residues 1-88); experiment: HPV1a E7 small-molecule binders, primary screen, biochemical, small-molecule microarray, residues 1-88, 635 nm (AID 1129); settings: small-molecule microarray binding, fluorescence 635 nm; higher = more signal
# [3] = target: Focal adhesion kinase 1 (Homo sapiens) (UniProt Q05397); experiment: small-molecule microarray binders of FAK, primary screen, biochemical, 635/667 nm fluorescence, BSA, DTT (AID 1130); settings: PTK2 binding, 635 nm fluorescence, higher = more signal;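 also: composite of spot emission at 667 nm and signal to noise over triplicate slides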
# Focal adhesion kinase 1 (Homo sapiens), sequence (Q05397 whole entry, looked up): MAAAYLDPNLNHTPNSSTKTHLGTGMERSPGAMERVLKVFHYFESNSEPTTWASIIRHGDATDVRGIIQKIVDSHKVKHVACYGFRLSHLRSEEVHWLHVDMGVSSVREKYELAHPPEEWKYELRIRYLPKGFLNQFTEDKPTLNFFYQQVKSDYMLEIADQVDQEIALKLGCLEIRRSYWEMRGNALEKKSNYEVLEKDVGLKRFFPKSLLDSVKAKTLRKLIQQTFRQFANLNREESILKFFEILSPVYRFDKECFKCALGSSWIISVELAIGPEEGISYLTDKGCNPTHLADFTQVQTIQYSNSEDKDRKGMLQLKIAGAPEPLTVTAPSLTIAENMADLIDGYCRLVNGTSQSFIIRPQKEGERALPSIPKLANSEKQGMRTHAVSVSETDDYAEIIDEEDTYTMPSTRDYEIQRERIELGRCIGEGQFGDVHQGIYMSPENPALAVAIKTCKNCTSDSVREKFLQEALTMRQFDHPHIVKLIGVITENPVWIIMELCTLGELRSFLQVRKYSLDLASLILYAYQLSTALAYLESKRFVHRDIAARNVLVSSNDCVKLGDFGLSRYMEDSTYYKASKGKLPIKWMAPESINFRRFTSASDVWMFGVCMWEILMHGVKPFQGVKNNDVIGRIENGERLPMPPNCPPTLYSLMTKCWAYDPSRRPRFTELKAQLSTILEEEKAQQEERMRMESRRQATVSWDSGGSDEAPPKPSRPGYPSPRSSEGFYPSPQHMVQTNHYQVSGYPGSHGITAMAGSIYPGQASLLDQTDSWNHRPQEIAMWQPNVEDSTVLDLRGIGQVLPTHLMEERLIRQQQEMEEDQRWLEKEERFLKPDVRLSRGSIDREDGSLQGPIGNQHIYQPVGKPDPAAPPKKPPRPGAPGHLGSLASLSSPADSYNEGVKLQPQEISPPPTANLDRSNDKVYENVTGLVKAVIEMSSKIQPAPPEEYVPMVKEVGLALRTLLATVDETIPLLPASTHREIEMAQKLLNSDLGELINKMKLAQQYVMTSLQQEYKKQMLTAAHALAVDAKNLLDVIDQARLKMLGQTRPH
# [4] = test system: Fibrinogen (Alexa647-labelled); experiment: fibrinogen binders on compound microarrays, profiling panel, artefact control for SMM control-protein annotation, biochemical, small-molecule microarray, 635/667 nm fluorescence (AID 1131); settings: fibrinogen-A647 binding fluorescence, higher = more signal;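 also: z-score merges 667 nm fluorescence with per-spot signal-to-noise over triplicate slides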
# [5] = target: Follistatin (Homo sapiens) (UniProt P19883); experiment: follistatin binders on small-molecule microarrays, primary screen, biochemical, small-molecule microarray, 635/667 nm fluorescence (AID 1132); settings: FST binding, 635 nm fluorescence, higher = more signal
# Follistatin (Homo sapiens), sequence (P19883 whole entry, looked up): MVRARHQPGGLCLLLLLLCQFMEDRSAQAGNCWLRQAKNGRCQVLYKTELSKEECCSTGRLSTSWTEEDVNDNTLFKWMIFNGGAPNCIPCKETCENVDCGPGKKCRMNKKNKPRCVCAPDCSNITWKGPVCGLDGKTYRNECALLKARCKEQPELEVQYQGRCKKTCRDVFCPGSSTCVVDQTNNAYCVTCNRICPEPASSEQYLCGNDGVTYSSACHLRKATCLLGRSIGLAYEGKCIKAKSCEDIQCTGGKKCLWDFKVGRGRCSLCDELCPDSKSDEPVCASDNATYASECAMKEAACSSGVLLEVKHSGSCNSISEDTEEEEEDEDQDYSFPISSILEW
# [6] = target: Fibroblast growth factor 2 (Homo sapiens) (UniProt P09038); experiment: FGF2 binders on small-molecule microarrays, primary screen, biochemical, small-molecule microarray, 635/667 nm fluorescence (AID 1133); settings: small-molecule microarray binding, FGF2, fluorescence 635/667; higher = more signal
# Fibroblast growth factor 2 (Homo sapiens), sequence (P09038 whole entry, looked up): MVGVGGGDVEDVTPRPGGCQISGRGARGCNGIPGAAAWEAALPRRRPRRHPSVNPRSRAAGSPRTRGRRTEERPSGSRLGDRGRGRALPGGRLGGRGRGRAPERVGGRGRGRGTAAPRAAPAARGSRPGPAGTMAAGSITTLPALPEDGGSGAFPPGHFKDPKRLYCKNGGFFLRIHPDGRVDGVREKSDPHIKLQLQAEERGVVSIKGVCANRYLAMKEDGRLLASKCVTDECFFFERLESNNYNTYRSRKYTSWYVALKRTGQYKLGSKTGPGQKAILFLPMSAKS
# [7] = mitochondrial membrane potential change in A549 cells, profiling panel, cell-based, JC-1 fluorescence, basal, 24 h, 100 nL (AID 1138); settings: higher = more signal;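 also: A549 lung adenocarcinoma cells under basal conditions with no added stimulus; test concentration not given here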
# [8] = test system: Lefty1; experiment: Lefty1 binders on small-molecule microarrays, primary screen, biochemical, small-molecule microarray, 635/667 nm fluorescence (AID 1139); settings: small-molecule microarray binding, fluorescence 635/667; higher = more signal
# [9] = test system: wheat germ agglutinin (Triticum aestivum), Alexa647-labelled; experiment: wheat germ agglutinin binders on compound microarrays, profiling panel, artefact control for SMM control-protein annotation, biochemical, small-molecule microarray, 635/667 nm fluorescence (AID 1140); settings: WGA-A647 binding, 635 nm fluorescence, higher = more signal;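 also: score merges 667 nm feature emission with signal to noise over triplicate slides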
# [10] = target: Luciferin 4-monooxygenase (Photinus pyralis) (UniProt P08659); experiment: firefly luciferase enzyme inhibitors, primary screen, biochemical, luminescence, purified enzyme, 2006 set (AID 1141); settings: SteadyGlo luminescence, 30 min, higher = more signal, called active from +8 up or from −8 down;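 also: cell-free assay with purified firefly luciferase at 100 ng per well in PBS; test concentration not given here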
# Luciferin 4-monooxygenase (Photinus pyralis), sequence (P08659 whole entry, looked up): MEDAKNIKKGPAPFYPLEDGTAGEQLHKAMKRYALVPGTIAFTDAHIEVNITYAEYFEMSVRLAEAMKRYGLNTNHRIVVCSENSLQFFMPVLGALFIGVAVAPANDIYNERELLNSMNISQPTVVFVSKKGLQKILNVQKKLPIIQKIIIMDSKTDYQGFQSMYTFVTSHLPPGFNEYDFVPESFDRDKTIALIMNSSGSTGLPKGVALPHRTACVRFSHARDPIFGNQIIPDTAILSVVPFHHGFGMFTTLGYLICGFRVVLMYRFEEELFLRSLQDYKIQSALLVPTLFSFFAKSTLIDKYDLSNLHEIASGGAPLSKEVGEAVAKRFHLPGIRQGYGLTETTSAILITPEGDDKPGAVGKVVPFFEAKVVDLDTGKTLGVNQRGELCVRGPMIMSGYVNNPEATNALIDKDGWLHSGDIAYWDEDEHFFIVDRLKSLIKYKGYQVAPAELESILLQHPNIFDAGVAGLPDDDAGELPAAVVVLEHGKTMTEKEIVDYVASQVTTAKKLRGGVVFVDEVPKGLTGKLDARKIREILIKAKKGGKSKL
SMILES,composite z-score [1],composite z-score [2],composite z-score [3],composite z-score [4],composite z-score [5],composite z-score [6],z-score [7],composite z-score [8],composite z-score [9],z-score [10]
CC(C)C(=O)N[C@@H]1CCCN1C(=O)C=Cc1ccccc1,0.108,0.746,0.746,0.494,0.541,0.565,1.81,0.813,-0.0087,-0.489 (inactive)
CN1C(=O)C2CC=C([C@H]3Oc4ccccc4S(=O)(=O)N4CCC[C@@H]34)CC2C1=O (stereo not given in full),0.009 and -0.183,-0.984 and -0.409,0.285 and 0.14,0.0887 and -1.25,-0.375 and -0.417,-0.19 and -0.132,-0.719 and -0.239,-0.499 and 0.192,-0.213 and -1.39,0.156 (inactive) and 0.737 (inactive)
CC(C)CCN1CCc2nc(-c3ccccc3)c3c(c2C1)CO[C@@H](C)C3,0.554,0.669,0.304,0.436,0.785,0.528,1.19,0.631,0.931,-1.17 (inactive)
CC(CO)N1C(=O)[C@@H]2C3C(=O)OCCC=C[C@H]3OC23C=CCN(C(C)(C)C)C(=O)[C@@H]13 (stereo not given in full),-2.03 and 0.11,-1.08 and -0.0333,-0.0802 and -0.371,-1.65 and -0.445,-1.1 and -0.0304,-0.325 and -0.263,-0.619 and -0.394,-1.08 and 0.542,-2.85 and 0.0101,-0.685 (inactive) and -0.146 (inactive)
C=C[C@@H](C)[C@H](O)c1ccc(O)c2ccccc12,-0.181 and 1.87,-0.7 and -1.54,0.825 and -0.491,0.837 and -0.449,1.31 and 0.663,1.14 and 0.0819,-0.832 and -0.689,0.948 and -0.871,0.0825 and -0.52,0.546 (inactive) and 0.338 (inactive)
C=CCN(CCCC)C(=O)C1N(C(C)(C)CO)C(=O)C2C(C(=O)O)C3C=CC21O3 (stereo not given),-0.767 and -0.57,-1.26 and -1.35,-0.909 and -1.23,-4.07 and -1.59,-2.17 and -2.38,-1.42 and -1.18,-0.628 and -0.501,-1.93 and -1.64,-0.788 and -0.799,1.12 (inactive) and 0.853 (inactive)
C=C[C@@H](C)[C@@H](O)c1ccc(OCCO)cc1,-0.641 and -0.244,-0.66 and -0.875,-0.467 and -1.08,-1.87 and -1.43,-1.14 and -0.506,-2.62 and -0.83,-0.0607 and 0.803,-1.33 and -1.19,-0.616 and -0.2,-5.97 (inactive) and -7.19 (inactive)
COC(=O)C1=C(C)N(Cc2ccccc2)[C@]23O[C@](C(=O)OC)(C(=O)N2[C@@H]1c1ccccc1)[C@@H](c1ccccc1)[C@@H]3C(=O)c1ccccc1,-0.148 and -0.112,0.771 and 0.0338,-0.0865 and -0.11,0.502 and -0.435,-0.0105 and 0.958,0.416 and 0.847,0.914 and 0.835,0.0005 and 0.36,0.516 and -0.17,-0.917 (inactive) and -0.717 (inactive)
CCOC(=O)[C@H](CC(C)C)NC(=O)CCC1CC(OC(=O)NCc2cccc3ccccc23)CC2(CCCC(COC(=O)NCc3ccccc3)O2)O1 (stereo not given in full),0.223,-0.439,-0.159,-1.97,-0.126,-0.105,0.629,0.275,-0.0551,0.529 (inactive)
CCOC(=O)CCN1C(=O)[C@H]2[C@H]3[C@H](O)[C@H](O)CC(=NNC(=O)OCC)[C@@H]3CC[C@H]2C1=O,-0.23,0.364,0.366,0.384,-0.124,0.447,0.167,-0.0407,-0.368,0.406 (inactive)
CO[C@@H]1COC(=O)CC=C[C@H](C)COC(=O)[C@H](C)NC(=O)CC=C[C@H]1C,0.401,-0.375,-0.0308,-0.607,1.11,1.72,0.521,1.03,-0.587,-0.394 (inactive)
C=CCN(C(=O)C1N(c2c(Cl)cccc2CO)C(=O)C2C(C(=O)O)C3C=CC21O3)C(C)(C)C (stereo not given),-0.687 and -0.455,0.0063 and -0.941,-0.0019 and 0.0154,-0.925 and -0.724,-0.85 and -0.957,-1.46 and -0.409,-0.868 and 1.49,-1.33 and -1.93,-0.0278 and -0.665,1.15 (inactive) and -1.5 (inactive)
C=CCN(Cc1ccccc1)C(=O)C1N(C(C)(C)CO)C(=O)C2C(C(=O)O)C3C=CC21O3 (stereo not given),-1.67 and -0.97,-1.24 and -0.825,-0.571 and -1.31,-2.5 and -2.76,-2.21 and -1.21,-1.48 and -2.77,-0.188 and -0.414,-2.57 and -1.65,-1.76 and -0.466,0.519 (inactive) and 1.45 (inactive)
CC(C)[Si]1(C(C)C)OCc2cc(CCCc3cc4c(c(CCc5ccccc5)n3)[Si](C(C)C)(C(C)C)OC4)nc(CCc3ccccc3)c21,-0.779 and 0.0773,-0.265 and 0.56,-0.293 and -0.0124,-0.551 and 0.0539,-0.43 and 0.238,-0.0119 and 0.483,0.627 and 0.00206,-0.11 and 0.41,-1.24 and -0.214,-1.11 (inactive) and 0.714 (inactive)
C=CCN(C(=O)C(c1cccs1)N(C(=O)/C=C\C(=O)O)c1c(Cl)cccc1CO)C(C)(C)C (stereo not given),0.28 and -0.668,-1.4 and -1.02,-0.513 and -0.619,-2.69 and -1.15,-1.48 and -1.81,-2.01 and -2.33,0.674 and 0.368,-1.96 and -2.54,-0.543 and -1,-0.242 (inactive) and -0.42 (inactive)
COC(=O)[C@@]1(Cc2ccccc2)[C@H]2c3cc(C(=O)N(C)C)n(Cc4ccc(C)c(F)c4F)c3C[C@H]2CN1C(=O)c1ccccc1,1.95 and 1.06,1.24 and 1.25,0.73 and 1.04,0.966 and 1.01,0.096 and 1.26,-0.824 and -0.149,-1.17 and -1.14,-0.587 and 0.642,0.899 and 1.03,-1.27 (inactive) and 0.773 (inactive)

# — PubChem BioAssay
